PubChem BioAssay AID1159580 (chemical genetic matrix, 2015)
Hit rate of the full screen: of about 5,500 compounds, about 2,000 (36%) were called active. Not shown: some 18% with an inconclusive outcome. Cut-off read from the data, not from the text of the source: active = normalized growth mostly below about 0.91 (no sharp cut-off); inconclusive = no clear call, values can overlap the other calls; inactive = mostly above about 0.92. The list shows a part of the results.

Experiment: chemical genetic growth profiling, strain panel (AID 1159580);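 note: tested at 20 µM; growth read once vehicle control cultures reached saturation at 30 °C; 1 = growth at the plate median or of vehicle wells; lower values mean less growth of the strain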
Settings: growth OD

Measured: normalized growth

CC(=O)NCc1c(I)c(NC(C)=O)c(I)c(C(=O)O)c1I
inactive: S. cerevisiae deletion strains, locus YJR075W, strain HOC1, hits give low values 1.01 | S. cerevisiae deletion strains, locus YKL009W, strain mrt4, hits give low values 1.1 | S. cerevisiae deletion strains, locus YKL068W, hits give low values 0.977 | S. cerevisiae deletion strains, locus YKL085W, strain MDH1 (second series), hits give low values 1.01 | S. cerevisiae deletion strains, locus YKL085W, strain MDH1, hits give low values 1.01 | S. cerevisiae deletion strains, locus YKL160W, strain elf1, hits give low values 0.981 | S. cerevisiae deletion strains, locus YKL190W, strain CNB1, hits give low values 0.997 | S. cerevisiae deletion strains, locus YKR001C, strain vps1, hits give low values 1 | S. cerevisiae deletion strains, locus YKR026C, strain gcn3, hits give low values 0.994 | S. cerevisiae deletion strains, locus YKR091W, strain srl3, hits give low values 0.998 | S. cerevisiae deletion strains, locus YLL001W, strain dnm1, hits give low values 0.999 | S. cerevisiae deletion strains, locus YLL026W, hits give low values 0.991 | S. cerevisiae deletion strains, locus YLL041C, strain sdh2, hits give low values 0.995 | S. cerevisiae deletion strains, locus YLR027C, strain aat2, hits give low values 1 | S. cerevisiae deletion strains, locus YLR039C, strain RIC1, hits give low values 1 | S. cerevisiae deletion strains, locus YLR058C, strain SHM2, hits give low values 0.999 | S. cerevisiae deletion strains, locus YLR102C, strain apc9, hits give low values 0.993 | S. cerevisiae deletion strains, locus YLR113W, strain HOG1, hits give low values 1.02 | S. cerevisiae deletion strains, locus YLR221C, strain rsa3, hits give low values 0.992 | S. cerevisiae deletion strains, locus YLR258W, strain gsy2, hits give low values 1 | S. cerevisiae deletion strains, locus YLR262C, strain YPT6 (second series), hits give low values 1 | S. cerevisiae deletion strains, locus YLR262C, strain YPT6, hits give low values 0.991 | S. cerevisiae deletion strains, locus YLR268W, strain sec22, hits give low values 0.97 | S. cerevisiae deletion strains, locus YLR320W, strain mms22, hits give low values 0.978 | S. cerevisiae deletion strains, locus YLR330W, strain CHS5, hits give low values 0.992 | S. cerevisiae deletion strains, locus YLR342W, strain FKS1 (second series), hits give low values 1.04 | S. cerevisiae deletion strains, locus YLR342W, strain FKS1, hits give low values 0.999 | S. cerevisiae deletion strains, locus YLR357W, strain rsc2, hits give low values 1.01 | S. cerevisiae deletion strains, locus YLR370C, strain arc18, hits give low values 1 | S. cerevisiae deletion strains, locus YLR371W, strain rom2, hits give low values 0.99 | S. cerevisiae deletion strains, locus YLR384C, strain iki3, hits give low values 0.987 | S. cerevisiae deletion strains, locus YLR418C, strain cdc73, hits give low values 1.02 | S. cerevisiae deletion strains, locus YML016C, strain PPZ1, hits give low values 1 | S. cerevisiae deletion strains, locus YML032C, strain rad52, hits give low values 0.998 | S. cerevisiae deletion strains, locus YML120C, strain ndi1, hits give low values 0.994 | S. cerevisiae deletion strains, locus YML124C, strain tub3, hits give low values 1 | S. cerevisiae deletion strains, locus YMR058W, strain fet3, hits give low values 0.995 | S. cerevisiae deletion strains, locus YMR078C, strain ctf18, hits give low values 0.984 | S. cerevisiae deletion strains, locus YMR125W, strain sto1, hits give low values 1.02 | S. cerevisiae deletion strains, locus YMR129W, hits give low values 1 | S. cerevisiae deletion strains, locus YMR205C, strain PFK2, hits give low values 1.01 | S. cerevisiae deletion strains, locus YMR223W, strain ubp8, hits give low values 1.02 | S. cerevisiae deletion strains, locus YMR231W, strain pep5, hits give low values 0.991 | S. cerevisiae deletion strains, locus YMR263W, strain SAP30, hits give low values 0.987 | S. cerevisiae deletion strains, locus YMR307W, strain GAS1, hits give low values 1.08 | S. cerevisiae deletion strains, locus YNL067W, strain RPL9B, hits give low values 0.987 | S. cerevisiae deletion strains, locus YNL071W, strain lat1, hits give low values 1 | S. cerevisiae deletion strains, locus YNL128W, strain TEP1, hits give low values 0.988 | S. cerevisiae deletion strains, locus YNL153C, strain GIM3, hits give low values 0.999 | S. cerevisiae deletion strains, locus YNL183C, strain NPR1, hits give low values 0.963 | S. cerevisiae deletion strains, locus YNL209W, strain ssb2, hits give low values 1 | S. cerevisiae deletion strains, locus YNL233W, strain BNI4, hits give low values 1.01 | S. cerevisiae deletion strains, locus YNL248C, strain rpa49, hits give low values 0.996 | S. cerevisiae deletion strains, locus YNL250W, strain rad50, hits give low values 0.99 | S. cerevisiae deletion strains, locus YNL271C, strain bni1, hits give low values 0.989 | S. cerevisiae deletion strains, locus YNL298W, strain CLA4, hits give low values 0.995 | S. cerevisiae deletion strains, locus YNL307C, strain MCK1, hits give low values 0.997 | S. cerevisiae deletion strains, locus YNL322C, strain KRE1 (second series), hits give low values 0.989 | S. cerevisiae deletion strains, locus YNL322C, strain KRE1, hits give low values 0.994 | S. cerevisiae deletion strains, locus YNR049C, strain mso1, hits give low values 0.996 | S. cerevisiae deletion strains, locus YNR052C, strain pop2, hits give low values 0.978 | S. cerevisiae deletion strains, locus YOL006C, strain TOP1, hits give low values 0.981 | S. cerevisiae deletion strains, locus YOL012C, strain htz1 0.964 | S. cerevisiae deletion strains, locus YOL147C, strain pex11, hits give low values 0.995 | S. cerevisiae deletion strains, locus YOR001W, strain rrp6, hits give low values 1.01 | S. cerevisiae deletion strains, locus YOR061W, strain CKA2, hits give low values 1 | S. cerevisiae deletion strains, locus YOR069W, strain VPS5, hits give low values 0.998 | S. cerevisiae deletion strains, locus YOR070C, strain gyp1, hits give low values 0.998 | S. cerevisiae deletion strains, locus YOR080W, strain dia2, hits give low values 0.995 | S. cerevisiae deletion strains, locus YOR083W, strain WHI5, hits give low values 0.983 | S. cerevisiae deletion strains, locus YOR106W, strain vam3, hits give low values 0.979 | S. cerevisiae deletion strains, locus YOR136W, strain idh2, hits give low values 0.999 | S. cerevisiae deletion strains, locus YOR144C, strain elg1, hits give low values 0.984 | S. cerevisiae deletion strains, locus YOR184W, strain ser1, hits give low values 0.995 | S. cerevisiae deletion strains, locus YOR231W, strain MKK1, hits give low values 1.03 | S. cerevisiae deletion strains, locus YOR265W, strain rbl2, hits give low values 0.994 | S. cerevisiae deletion strains, locus YOR270C, strain vph1, hits give low values 1.02 | S. cerevisiae deletion strains, locus YOR290C, strain snf2, hits give low values 1.01 | S. cerevisiae deletion strains, locus YOR316C, strain cot1, hits give low values 0.986 | S. cerevisiae deletion strains, locus YPL051W, strain arl3, hits give low values 0.997 | S. cerevisiae deletion strains, locus YPL055C, strain LGE1, hits give low values 0.984 | S. cerevisiae deletion strains, locus YPL078C, strain atp4, hits give low values 1 | S. cerevisiae deletion strains, locus YPL106C, strain sse1, hits give low values 0.993 | S. cerevisiae deletion strains, locus YPL240C, strain hsp82, hits give low values 0.98 | S. cerevisiae deletion strains, locus YPL241C, strain CIN2, hits give low values 1 | S. cerevisiae deletion strains, locus YPL256C, strain CLN2, hits give low values 1.01 | S. cerevisiae deletion strains, locus YPR119W, strain clb2, hits give low values 0.999 | S. cerevisiae deletion strains, locus YPR141C, strain kar3, hits give low values 0.986 | S. cerevisiae deletion strains, locus YPR163C, strain tif3, hits give low values 1 | S. cerevisiae deletion strains, locus YPR167C, strain met16, hits give low values 0.985 | S. cerevisiae deletion strains, strain wtn01, hits give low values 0.989 | S. cerevisiae strains, strain wild type, hits give low values 1
